Screens from PubChem.
HT1080NT lethal: kills 2HG-producing HT-1080-NT fibrosarcoma cells. HT-1080-NT fibrosarcoma viability, CellTiter-Glo ATP luminescence, 48 h. Potency, µM (series often up to 46.1 µM), without a hit: at the top dose activity, negative = less viability, most hits filed as cytotoxic. actives 1.6% (n = 360,000);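 also: NT is the 2HG producing partner of a matched IDH1 knockdown line; potency is read from the fitted curve at half-maximal effect; 0% = DMSO-treated cells and -100% = media-only wells without cells; nearly all actives have a fitted effect of over 55% in size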
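Luminescent CellTiter-Glo readout after 48 hours of compound exposure at 37 degrees C defined viability of HT-1080-NT cells. Activity was normalized to DMSO wells and cell-free media wells; concentration-response curves were fitted and assigned curve classes.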
HT1080 IDH1KD tx: HT-1080 IDH1 knockdown cell toxicity (counter line). HT-1080 IDH1 knockdown viability, ATP luminescence, 48 h. Potency, µM (highest dose often 46.1 µM), without a hit: at the top dose activity, negative = toxicity, usual class: cytotoxic. actives 2% (n = 360,000). AID 686971;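 also: potency is read from the fitted curve at half-maximal effect; 0% = DMSO wells and -100% = cell-free medium wells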
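IDH1KD HT-1080 cells, 750/well, RPMI + 5% FBS; compound pinned after 2 h settling; 48 h, 37 °C; CellTiter-Glo luminescence; % activity normalised to DMSO and no-cell wells; curves fitted, classed by r2 and efficacy.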
TDP1 cell CPT: DT40-hTDP1 cell growth loss with CPT; chicken DT40 Tdp1-/-;hTDP1 cells + 20 nM CPT, ATP luminescence, 48 h; Potency, µM (highest dose often 46.2 µM), inactives show at the top dose activity change, negative = growth inhibition, actives largely listed as inhibitors; actives 12% (n = 420,000); AID 686979; also: potency is read from the fitted curve at half-maximal effect; nearly all actives have a fitted effect of over 55% in size
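Cell growth measured by CellTiter-Glo luminescence after a minimum 48 h, 37 C compound exposure with 20 nM CPT in Tdp1-knockout DT40 cells stably expressing hTDP1, seeded 400/well; qHTS titration format.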
TDP1 cell noCPT: qHTS for Inhibitors of human tyrosyl-DNA phosphodiesterase 1 (TDP1): qHTS in cells in absence of CPT. DT40 Tdp1-/- hTDP1 cells, no CPT, ATP luminescence, 48 h. Potency, µM (series often up to 46.2 µM), for inactives: at the highest dose activity change, negative = growth inhibition, usual class: inhibitors. actives 15% (n = 420,000). AID 686978, 2013; also: potency is read from the fitted curve at half-maximal effect; nearly all actives have a fitted effect of over 55% in size
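Stably hTDP1-transfected Tdp1-null chicken DT40 cells were treated with library compounds minus camptothecin and grown for at least 48 hr at 37 °C, after which cellular ATP was quantified by luminescence.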
IL1B secr inh: blocks inflammasome-driven IL-1 beta release; THP-1 LPS/ATP IL-1B secretion, AlphaLISA, 16 h; hits give low values; activity change, % at 57.5 µM; actives 4.7% (n = 360,000); AID 743279; in the data active = activity change below about -50%; inconclusive = mostly about -30% to -49%
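Secreted IL-1B measured by AlphaLISA bead assay after 16 h compound exposure of THP-1 cells; compounds (final up to 57.5 uM) added 1 h before LPS (250 ng/mL) and ATP (1.25 mM) stimulation; lower signal means less secretion.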
uPA surface inh: inhibitors of cell surface uPA generation | cell surface uPA generation assay, qHTS | Potency, µM (top dose mostly 38.3 µM), inactives show top-dose activity change, negative = inhibition, most hits filed as inhibitors | actives 0.31% (n = 330,000) | AID 540303; active = well fitted inhibition curve with a large enough effect; inconclusive = small, poorly fitted or top-dose-only effect; inactive = no such curve, though single readings can be large or run the other way; tested in mouse RAW 264.7 cells; also: potency is read from the fitted curve at half-maximal effect; nearly all actives have a fitted effect of over 55% in size
Starred values were filed as active, the others as inactive; ? = inconclusive; . = not tested or not shown. An excerpt weighted towards active compounds, which were near 19% of everything screened. Unless noted, calls follow the shape of the dose curve; as a rule, active = well fitted curve in the direction sought with a large enough effect; inconclusive = small, poorly fitted or top-dose-only effect, or another doubt; inactive = no such curve, though single readings can be large; an effect the other way counts as inactive or inconclusive. Unless noted, % is scaled to controls: 0 for no effect and ±100 for the full control effect.

SMILES	HT1080NT lethal	HT1080 IDH1KD tx	TDP1 cell CPT	TDP1 cell noCPT	IL1B secr inh	uPA surface inh
Cc1cc(CC(=O)O)c2oc(-c3ccoc3)cc(=O)c2c1	-4.0%	-1.8%	10.5%	-0.4%	-14.9	14.3%
O=C(Nc1ccc(C(=O)N2CCOCC2)cc1)c1ccccc1	4.2%	1.4%	-2.0%	-6.5%	2.8	-1.4%
Cc1ccc(N2C(=O)CC(Sc3cccs3)C2=O)cc1 (stereo not drawn)	4.4%	-0.7%	16.4µM*	5.8µM*	-14.5	?
CN1CCN(C2CN(Cc3cn(Cc4ccc(F)cc4)nn3)S(=O)(=O)C2)CC1 (stereo not drawn)	20.0%	9.9%	2.3%	-16.7%	-64.6*	.
COc1ccc(C2Nc3ccc(NC(=O)CO)cc3C(=O)N2Cc2cccc(Cl)c2)cc1COc1ccc(NC(C)=O)cc1 (stereo not drawn)	?	?	?	11.2µM*	.	.
CC(Cc1cccnc1)NC(=O)c1cc(COc2ccc(F)cc2F)on1 (stereo not drawn)	1.5%	3.0%	16.4µM*	20.6µM*	-3.4	-2.7%
CC(C)Cn1nc(NC(=O)c2cccs2)c2cc3ccccc3nc21	-4.5%	-10.0%	?	8.2µM*	-0.4	-9.2%
CCCCCC(=O)Nc1nc(C)c(-c2csc(Nc3cc(Cl)ccc3OC)n2)s1	-2.9%	-0.8%	?	18.4µM*	14.7	9.3%
CC1=C(C(=O)Nc2ccccc2)C(c2ccc(F)cc2)n2nc(SCc3cc(C)ccc3C)nc2N1 (stereo not drawn)	.	.	-16.6%	-17.2%	.	.
O=[N+]([O-])c1cc(-c2nnc(-c3ccccc3)o2)ccc1Oc1ccc(Cl)cc1	3.7%	-0.8%	-21.4%	-28.4%	8.4	1.7%
CCn1cc(/C=C(\NC(=O)c2ccc(C)cc2)C(=O)NCCCN2CCOCC2)c2ccccc21	-14.8%	-17.4%	-28.2%	-0.2%	-11.3	0.4%
CCN(C(=O)CN1CCN(C)CC1)c1cccc2ccccc12	11.6%	13.5%	0.3%	-1.1%	6.7	0.4%
CCCn1c(SCc2nc(-c3ccc(OC)c(OC)c3)no2)nnc1-c1ccccc1	.	.	?	18.4µM*	.	.
COc1ccc(-c2nc(N)ncc2-c2ccccc2)c(O)c1	-24.7%	-23.5%	?	?	-21.6	-2.8%
COc1cccc(-c2oc3c(c2-c2ccc(OC)nc2)C(O)CCC3)c1 (stereo not drawn)	0.8%	-15.1%	-19.7%	?	-11.1	.
CC(C)C[C@H](NC(=O)c1nc[nH]c1C(=O)N[C@@H](CC(C)C)C(=O)OC(C)(C)C)C(=O)OC(C)(C)C	?	?	23.1µM*	?	?	-25.3%
O=C(Nc1ccc2c(c1)OCO2)C1CCCN1C(=O)Nc1ccccc1 (stereo not drawn)	4.7%	0.0%	0.7%	-5.5%	5.7	4.1%
CCCCOc1ccc(C(=O)Nc2ccncc2)cc1	-18.5%	-15.2%	5.17µM*	2.59µM*	?	-14.7%
Cc1ccc(-c2nc3ncccc3o2)cc1NC(=O)COc1ccc(C(C)C)cc1	.	.	?	16.4µM*	.	.
CN(c1ncnc2onc(-c3cccc(Cl)c3)c12)C1CCCCC1	.	.	?	23.1µM*	.	.
COc1ccc(CN2C(=O)N(c3cccc(C)c3)C(=O)C2CC(=O)Nc2ccc(F)cc2)cc1OC (stereo not drawn)	.	.	-15.3%	?	.	.
CCOc1ccc(NC(=O)CSc2nc(=O)n(CCCN3CCOCC3)c3c2CCC3)cc1	0.7%	2.7%	5.4%	4.7%	-4.0	-1.6%
O=C(CSc1cc(Cl)ccc1Cl)NC1CCCc2ccccc21 (stereo not drawn)	0.6%	-3.5%	?	?	-9.8	-19.6%
Cc1ccc(S(=O)(=O)N2CCCc3cc(NC(=O)c4ccc(C(C)(C)C)cc4)ccc32)cc1	.	.	4.11µM*	3.66µM*	.	.
CCc1cccc(C)c1NC(=O)c1cnn(-c2ccc(OC)cc2)c1C1CCN(C(=O)OC(C)(C)C)CC1	.	.	18.4µM*	18.4µM*	.	.
SMILES	HT1080NT lethal	HT1080 IDH1KD tx	TDP1 cell CPT	TDP1 cell noCPT	IL1B secr inh	uPA surface inh
CC1=CCC2C(=O)N(c3cccc(C(=O)Nc4ccc(Cl)cc4)c3)C(=O)C2C1 (stereo not drawn)	-5.1%	-17.2%	-9.1%	0.3%	-80.1*	-1.5%
CCCCn1nc(NC(=O)CC)c2cc3cc(OC)ccc3nc21	11.9%	6.9%	?	?	10.9	14.3%
CC(=O)c1c(C(C)=O)c(C)n(-c2nc(-c3ccccc3)c(C)s2)c1C	3.9%	-8.0%	?	13µM*	-10.5	4.2%
Cc1ccccc1S(=O)(=O)NC(=O)C1(C)CCN1C(=O)Cc1cc(F)ccc1F (stereo not drawn)	22.9%	13.7%	-11.7%	-0.1%	10.5	.
O=C1[C@@H]2Cc3c([nH]c4ccccc34)CN2C(=O)CN1CCCO	0.2%	-0.5%	-1.4%	1.6%	-1.6	-8.3%
O=C(NCCc1ccccn1)c1nc(Cn2ccc([N+](=O)[O-])n2)no1	7.2%	1.1%	1.3%	-4.3%	27.2	4.7%
Cc1cccc(C)c1-n1nnnc1C(c1ccnc2ccccc12)N(Cc1ccccc1)Cc1ccccc1 (stereo not drawn)	24.7%	2.4%	?	?	-19.1	.
Cc1ccc(Nc2c(-c3ccc(N4CCOCC4)cc3)nc3ncccn23)c(C)c1	-8.3%	-7.4%	?	16.4µM*	?	6.9%
Cc1cc(C)cc(NCCC#N)c1	8.9%	8.5%	12.5%	-1.5%	0.2	0.8%
CC(=O)Nc1cccc(OCCCOc2ccc([N+](=O)[O-])cc2)c1	2.8%	-14.8%	13µM*	3.66µM*	0.0	14.7%
COc1ccccc1C(=O)Nc1ccccc1N1CCOCC1	7.8%	3.7%	?	?	-16.2	-6.5%
O=C(c1cc(COc2ccc3ncccc3c2)on1)N1CCC(O)CC1	-2.4%	-1.7%	16.4µM*	8.2µM*	11.4	-3.0%
CNc1nc(-c2ccccc2)nc(-c2ccc(OC)cc2)c1C#N	23.2%	?	0.4%	3.5%	0.1	-2.5%
COc1ccc(N(C(=O)CCl)C(C(=O)NCCc2ccccc2)c2cccs2)cc1Cl (stereo not drawn)	18.4µM*	5.8µM*	2.59µM*	1.46µM*	-102.7*	3.98µM*
CC(O)CNc1nc2c(c(=O)n(C)c(=O)n2C)n1C/C=C/c1ccccc1 (stereo not drawn)	5.3%	-3.5%	8.2µM*	9.2µM*	-18.4	-6.7%
COCCNc1ncnc2c1[nH]c1ccccc12	-11.0%	-4.5%	?	11.6µM*	19.0	-0.9%
O=C(NCc1ccc(F)cc1)C1CCCN(c2ncnc3onc(-c4ccc(F)cc4)c23)C1 (stereo not drawn)	.	.	20.6µM*	16.4µM*	.	.
O=C(C[n+]1cc(-c2ccc(Cl)cc2)n2c1CCC2)N1c2ccccc2Sc2ccccc21	-3.9%	-10.7%	9.2µM*	13µM*	-57.1*	-0.4%
CCOC(=O)c1c(C)[nH]c(C(=O)OCc2ccccc2)c1C	11.0%	-7.1%	-22.4%	?	-3.3	?
c1ccc2c(c1)nc(N1CCOCC1)c1nncn12	-1.7%	11.1%	-6.1%	?	-4.1	3.1%
